Bioassay records deposited in PubChem BioAssay by several laboratories.
ADAM10 inh: ADAM10 inhibition, QFRET primary screen. O14672. recombinant ADAM10, EDANS/DABCYL FRET peptide cleavage, 3 h. inhibition, % at 7 µM. hit rate 0.62% among 370,000;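 active = inhibition above a per-campaign cutoff equal to the mean of compounds falling between control-based bounds plus 3 SD, cut at about 20% in these data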;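 note: 0% = DMSO wells while the 100% control is not disclosed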
ADAM17 inh: ADAM17 inhibition, QFRET primary screen | P78536 | recombinant ADAM17, EDANS/DABCYL FRET peptide cleavage | inhibition, % at 6.95 µM | hit rate 0.83% among 370,000;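 active = inhibition above the mean of compounds lying between control limits plus 3 SD, set per campaign, cut at about 8.5% in these data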;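 note: 0% = DMSO-only wells as the low control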
KLK7 zymogen act: proKLK7 (human) activation, primary screen. P49862. purified proKLK7, EDANS-DABCYL substrate fluorescence; 100% is mature enzyme control, 0% vehicle. activation, % at 7 µM. hit rate 0.9% among 370,000. AID 652039;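 active = activation above the mean of all tested compounds plus 3 SD, computed per campaign excluding outliers beyond control limits, cut at about 13% in these data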
Target sequence (P49862 whole entry, looked up): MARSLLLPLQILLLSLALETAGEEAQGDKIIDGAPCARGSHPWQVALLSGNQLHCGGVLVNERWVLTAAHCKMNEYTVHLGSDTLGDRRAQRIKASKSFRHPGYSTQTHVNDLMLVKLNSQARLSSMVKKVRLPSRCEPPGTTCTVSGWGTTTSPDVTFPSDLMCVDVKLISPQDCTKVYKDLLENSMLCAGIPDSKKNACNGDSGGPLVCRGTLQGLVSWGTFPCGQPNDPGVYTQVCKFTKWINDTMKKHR
FGF22 binding: shifts melting point of recombinant human FGF22. hit rate 1.5% among 340,000. activity (Tm shift, normalised), % at 9.99 µM. recombinant FGF22 thermal shift, SYPRO orange fluorescence; percent of sucrose octasulfate shift, DMSO zero. AID 651658;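 active = mean Tm shift, scaled 0 neutral to 100 positive control, at about 1.3% or above, every replicate too, limit read from the data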
Target sequence (Q9HCT0 whole entry, looked up): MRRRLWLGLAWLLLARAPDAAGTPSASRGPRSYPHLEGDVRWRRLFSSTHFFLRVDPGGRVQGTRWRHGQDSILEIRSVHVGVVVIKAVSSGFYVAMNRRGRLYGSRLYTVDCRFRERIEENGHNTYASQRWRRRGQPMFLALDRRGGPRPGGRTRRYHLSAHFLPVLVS
Ecoli rRNA inh: selective bacterial rRNA inhibition in E. coli; E. coli WT GFP vs humanized-ribosome RFP mutants, fluorescence, 24 h; hits give low values; DMSO median 0, no signal -100; GFP signal change (wild-type ribosome), % (test concentration not listed); AID 720706; hit rate 1.6% among 350,000;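 active = significant combined selectivity score with lowered wild-type GFP, culture density cut under 30%, mutant RFP and density less affected; inactive = any of these conditions unmet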
proKLK7 act conf: confirmation of human kallikrein-7 zymogen activators. purified proKLK7, EDANS-DABCYL substrate fluorescence; scaled: vehicle 0, mature enzyme 100. activation, % at 7 µM. shares compounds with KLK7 zymogen act. hit rate 68% among 3,200;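 active = activation, as change over the incubation, above the mean of all tested compounds plus 3 SD, cut at about 13% in these data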
EDANS interfere: fluorescence interference counter-screen for KLK7 activators | shares compounds with KLK7 zymogen act | EDANS-DABCYL substrate fluorescence interference, no enzyme, 4 h; solvent 0%, active enzyme control 100% | activation, % at 7 µM | hit rate 80% among 3,200 | AID 686952;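 active = activation above the all-compound mean plus 3 SD, ignoring values outside control-based bounds, cut at about 4.8% in these data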;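 note: value is the 4 h activation minus the activation read at time zero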
EDANS interf: EDANS fluorescence interference in dose response, no enzyme; shares compounds with KLK7 zymogen act; hit rate 20% among 250; EDANS-DABCYL peptide fluorescence interference; EC50, µM;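 active = compounds that raise the fluorescence signal in this interference counterscreen, with EC50 at or below 10 µM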;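 note: intact quenched peptide substrate alone read at 355 nm excitation and 520 nm emission; signal is fluorescence gain from T0 to T4 after four hours at room temperature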
The depositor's hits bear a star; i = inactive; / = no result given. Most compounds without a hit are left out; they make up all but 3.8% or so of the library.

SMILES	ADAM10 inh	ADAM17 inh	KLK7 zymogen act	FGF22 binding	Ecoli rRNA inh	proKLK7 act conf	EDANS interfere	others
COc1ccc(Br)cc1/C=N/NC(=O)c1cc(OC)c(OC)c(OC)c1	-15	-6	-1	/	/	/	/
CCN1C(=O)c2cccc3c(S(=O)(=O)NCC4CCCO4)ccc1c23 (stereo unspecified)	-419	-146	57*	0	-6	71*	66*
CS(=O)(=O)Nc1ccc(-c2cn3cccnc3n2)cc1	i	i	123*	0	-4	39*	39*
CC(C)C#Cc1cnc2c(c1)C(=O)N([C@@H](C)CO)C[C@@H](C)[C@H](CN(C)Cc1ccccn1)O2	/	/	/	/	2	/	/
Cc1noc(C)c1S(=O)(=O)Nc1ccc2c(c1)CC(=O)N([C@@H](C)CO)C[C@@H](C)[C@@H](CN(C)S(C)(=O)=O)O2	/	/	/	0	4	/	/
O=C(C1CCOCC1)N1[C@H](CO)[C@@H](c2ccccc2)C12CN(Cc1cccnc1)C2	/	/	/	0	3	/	/
CCOc1ccc(/C(O)=C2/C(=O)C(=O)N(c3ccccn3)C2c2ccc(C)cc2)c(C)c1 (stereo unspecified)	0	-2	17*	0	0	32*	32*
O=C(C1CC1)N1CCC(c2nc(-c3ccc(S(=O)(=O)N4CCCC4)cc3)no2)CC1	-5	-3	0	0	2	/	/
C[C@@H]1CCCCO[C@H](CN(C)S(=O)(=O)c2cccs2)[C@@H](C)CN([C@@H](C)CO)C(=O)c2cc(NC(=O)Nc3ccc(F)cc3)ccc2O1	/	/	/	0	6	/	/
CCCN(CC1CC1)C(=O)c1oc(=O)c2ccccc2c1-c1ccc(C)cc1	0	-6	0	/	/	/	/
O=c1nc(-c2ccccc2)c2cc(Cl)ccc2[nH]1	-163	-54	14*	/	/	29*	28*
CCCCCn1c(N)c(C#N)c2nc3ccccc3nc21	i	i	22*	0	-4	-60	-56
COc1ccc(OC)c(/C=N/NC2=NS(=O)(=O)c3ccccc32)c1	-19	-6	51*	0	8	52*	46*
Cc1cccc2sc(NC(=O)CN3C(=O)NC4(CCCC4)C3=O)nc12	2	-3	0	0	-12	/	/
CCC(=O)Nc1cccc(NC(=S)NC(=O)c2ccc(C)cc2)c1	5	1	0	1	-1	/	/
COc1cccc(NC(=O)CN(C)C(=O)c2ccccc2OCc2c(C)noc2C)c1	-7	-8	0	0	1	/	/
C[C@@H]1CCCCO[C@@H](CN(C)C(=O)Nc2ccc3c(c2)OCO3)[C@@H](C)CN([C@@H](C)CO)C(=O)c2cc(NC(=O)Nc3ccc4c(c3)OCO4)ccc2O1	/	/	/	/	3	/	/
CCCNC(=O)Nc1ccc2c(c1)C(=O)N(C)C[C@H](OC)[C@@H](C)CN(Cc1ccc(-c3ccccn3)cc1)[C@@H](C)CO2	/	/	/	/	-4	/	/
COc1ccc(-c2c(C)oc3c(CN4CCCCC4C)c(O)ccc3c2=O)cc1 (stereo unspecified)	i	i	41*	0	7	50*	52*
Cc1cc(=O)oc2cc(NS(=O)(=O)c3ccc(F)cc3)ccc12	i	i	79*	0	-22*	65*	75*
C[C@@H]1CN([C@@H](C)CO)C(=O)c2cc(NS(=O)(=O)c3ccc(Cl)cc3)ccc2O[C@@H](C)CCCCO[C@H]1CN(C)CC1CCCCC1	/	/	/	0	-28	/	/
CC(=O)Nc1ccc(S(=O)(=O)Nc2cccc(-c3cn4cccnc4n3)c2)cc1	i	-286	43*	0	15	7	7.8*
COCCN1C=C(C(=O)OC)C(c2ccccc2Cl)C(C(=O)OC)=C1	i	i	42*	0	16	-31	-12
Cc1[nH]nc2c1C(c1ccc(F)cc1)C1=C(CC(C)(C)CC1=O)N2 (stereo unspecified)	i	-157	14*	/	/	9	12*
CCN(CC)C(=O)COc1ccc2c(c1)C(=O)CC(C)(C)O2	i	-352	47*	0	8	40*	71*
